DAX1 inh = DAX1 (NR0B1) inhibitors, primary screen, cell-based, HEK293, Gal4-DAX1, luciferase luminescence. Nuclear receptor subfamily 0 group B member 1 (Homo sapiens), P51843. AID 504766, 2011. actives 0.99% (n = 340,000). inhibition, % at 6.75 µM. HEK293 Gal4-DAX1 luciferase reporter;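 active means inhibition above the mean over all tested compounds plus 3 SD, cut at about 4.2% in these data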;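 further: 0% = DAX1-transfected cells with DMSO and 100% = empty-vector control cells with DMSO; inhibition shows as a rise in luminescence from relieved DAX1 repression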
FXN GAA850 act = FXN promoter activators, primary screen, cell-based, luciferase luminescence, HEK293 lucGAA850; HEK293 lucGAA850 FXN promoter luciferase reporter, 24 h; percent of 10 µM SAHA response; activation, % at 6 µM; actives 0.56% (n = 360,000); AID 540364, 2011;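 active means activation above the average of all compounds screened plus 3 SD, cutoff fixed separately per campaign, cut at about 7.5% in these data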;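 further: 0% = DMSO wells and 100% = 10 µM SAHA wells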
AHR act = AHR activators, primary screen, cell-based, luminescence, luciferase reporter, human; AHR-responsive luciferase reporter cells; actives 2.5% (n = 320,000); AID 2796, 2010; Aryl hydrocarbon receptor (Homo sapiens), P35869; activation, % at 5 µM; in the data active means activation above about 47%;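 further: 0% = vehicle wells and 100% = reference agonist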
Target sequence (P35869 whole entry, looked up): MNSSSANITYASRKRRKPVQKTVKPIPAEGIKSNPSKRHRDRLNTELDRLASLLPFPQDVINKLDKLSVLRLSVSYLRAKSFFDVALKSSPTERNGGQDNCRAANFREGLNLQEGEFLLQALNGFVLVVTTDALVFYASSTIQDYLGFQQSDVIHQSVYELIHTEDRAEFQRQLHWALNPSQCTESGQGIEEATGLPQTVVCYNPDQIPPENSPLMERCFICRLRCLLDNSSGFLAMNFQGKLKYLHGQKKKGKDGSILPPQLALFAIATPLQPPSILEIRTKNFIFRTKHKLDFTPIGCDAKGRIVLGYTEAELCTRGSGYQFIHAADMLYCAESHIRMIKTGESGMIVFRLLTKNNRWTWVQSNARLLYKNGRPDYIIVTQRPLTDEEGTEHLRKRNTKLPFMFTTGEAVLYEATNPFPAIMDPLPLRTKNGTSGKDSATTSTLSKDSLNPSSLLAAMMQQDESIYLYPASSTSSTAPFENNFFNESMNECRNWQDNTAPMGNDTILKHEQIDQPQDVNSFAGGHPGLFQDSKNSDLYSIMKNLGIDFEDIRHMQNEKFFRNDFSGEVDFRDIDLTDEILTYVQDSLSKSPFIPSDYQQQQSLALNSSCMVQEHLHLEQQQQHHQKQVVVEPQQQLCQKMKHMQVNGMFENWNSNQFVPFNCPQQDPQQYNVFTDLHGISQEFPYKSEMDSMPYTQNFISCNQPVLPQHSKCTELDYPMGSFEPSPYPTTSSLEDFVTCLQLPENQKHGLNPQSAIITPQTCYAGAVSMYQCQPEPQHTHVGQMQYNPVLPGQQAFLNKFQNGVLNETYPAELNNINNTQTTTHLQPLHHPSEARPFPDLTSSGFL
HSF-1 act = HSF-1 activators, primary screen, NIH3T3-HGL cells, MG132 stress, luminescence, single point; AID 504408, 2011; activation, % at 9 µM; NIH3T3-HGL HSF-1 luciferase reporter, 8 h; 100% = twice DMSO control signal; actives 1.7% (n = 300,000);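 active means mean replicate activation of at least 50% with a set share of replicates each reaching 50%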;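 further: 0% = median of the neutral control wells and 100% = twice that signal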
HSF1 inh = HSF1 inhibitors in luciferase reporter cells, primary screen, cell-based, NIH3T3, luminescence; NIH3T3-HGL HSE-luciferase, MG132-induced, luminescence 8 h; active compounds read low; activity change, negative = inhibition, % at 7.5 µM (by protocol); actives 0.77% (n = 300,000); AID 2098, 2009;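 active means more than half of replicate wells show activity change below -50%, luminescence cut by over half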;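 further: luciferase reports HSF-1 transcriptional activity via heat shock element; 0% = median of DMSO wells and -100% = zero luminescence signal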
HSP90 refold inh = HSP90 inhibitors, primary screen, cell lysate, luminescence. Heat shock protein HSP 90 (rabbit reticulocyte lysate; luciferase refolding). Rabbit reticulocyte lysate, luciferase refolding luminescence, 3 h. inhibition, % at 5.6 µM. actives 0.91% (n = 290,000);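 active means inhibition above the screen-wide mean plus 3 SD, computed separately per campaign, cut at about 16% in these data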;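 further: 0% = DMSO wells and 100% = 60 µM geldanamycin wells; inhibitors lower the luminescence because luciferase stays unfolded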
Starred values were filed as active, the others as inactive; / = no result given. The list is not random: actives were taken first. Their share in the collection is about 5.9%.

SMILES | DAX1 inh | FXN GAA850 act | AHR act | HSF-1 act | HSF1 inh | HSP90 refold inh
COc1cc(/C=N/NC(=O)c2ccccc2)ccc1O | 5.9* | 2 | 13 | 17 | 2 | -1
Nc1c(N(CCCO)C(=O)C2CCCCC2)c(=O)[nH]c(=O)n1Cc1ccccc1 | -1 | 3 | 0 | / | / | /
COc1cccc(CNC(=O)C2CCN(S(=O)(=O)c3ccc(F)cc3)CC2)c1 | 1 | 0 | / | -11 | -1 | -4
COc1cc(C2CC(c3cccs3)=NN2C(=O)CCl)ccc1OC(F)F (stereo unspecified) | -1 | -10 | 2 | -72 | -67* | 3
CCCC(=O)Nc1ccc(C(=O)NN=C(C2CC2)C2CC2)cc1 | 4.5* | 0 | 19 | -6 | -4 | 0
CCOc1ccc(NC(=O)Nc2ccc3nsnc3c2)cc1 | 0 | 4 | 7 | -2 | 3 | 2
N/C(=N\OC(=O)c1ccc(Cl)c(Cl)c1)c1ccccn1 | 0 | -1 | 72* | 1 | 5 | -1
Cc1ccc(S(=O)(=O)NC2=C(N3CCN(Cc4ccccc4)CC3)C(=O)c3ccccc3C2=O)cc1 | 5.3* | -1 | 1 | 17 | 19 | 10
COc1cc(NS(=O)(=O)c2ccc(NC(=S)NC(=O)c3ccco3)cc2)nc(OC)n1 | 4.7* | 2 | 0 | 8 | 6 | -4
CCOc1c(Nc2ccc(C(C)C)cc2)c(=O)c1=O | 4 | 1 | 12 | 6 | -1 | 3
O=C1Nc2ccc3sc4ccccc4c3c2C1=O | / | 3 | 1 | 8 | -2 | 11
Cc1ccc(CN=Cc2[nH]c3ccc(Br)c(Cl)c3c2O)cc1 | 0 | -3 | 29 | -2 | -3 | -2
C(=N\Nc1nc2ccccc2[nH]1)/c1cccc2nccnc12 | / | 0 | 27 | 64* | 58 | 2
CCCCC(=O)N(C)c1c(C)nc2ccc(C(=O)N3CCCCC3)cn12 | / | -1 | / | / | / | /
CCOCCCNC(=S)N(CCCN(C)C)Cc1cc2cc3c(cc2[nH]c1=O)OCCO3 | 4.7* | 4 | 4 | 3 | 2 | 3
CN(C(=O)C1CC1)C1CCS(=O)(=O)C1 (stereo unspecified) | 1 | -1 | -1 | 47 | 27 | /
Cc1ccc(/C=N/NC(=O)c2ccncc2)s1 | 1 | 1 | 24 | 0 | -8 | -2
CC(Oc1ccccc1F)C(=O)NNC(=O)CCNC(=O)c1ccco1 (stereo unspecified) | 0 | 0 | 5 | -5 | -6 | /
O=C(CSc1c2c(nc3cc(Cl)ccc13)CCCC2)NCCN1CCOCC1 | -2 | 5 | 0 | 65* | 43 | 6
Cc1ccc(Cn2c(=S)[nH]c3ccc(N4CCOCC4)cc3c2=O)o1 | 0 | 4 | 0 | 45 | 37 | 2
CNC(=S)N/N=C/c1c(Cl)cccc1Cl | 1 | 2 | -1 | -67 | -59* | 2
Oc1[nH]c2ccccc2c1C=Nc1ccc2c(c1)OCO2 | 5.1* | 5 | 58* | 37 | 30 | -3
COCCN(CC(=O)Nc1ccccc1C(F)(F)F)C(=O)/C=C/c1ccc2ccccc2n1 | 0 | -1 | 11 | / | / | /
O=C(c1cncc(Br)c1)N1CCN(S(=O)(=O)c2ccccc2C(F)(F)F)CC1 | 1 | 1 | 11 | 0 | -7 | -7
Cc1ccc(C)c(S(=O)(=O)N2CCN(C(=O)c3ccccn3)CC2)c1 | 0 | -1 | 0 | / | / | /
SMILES | DAX1 inh | FXN GAA850 act | AHR act | HSF-1 act | HSF1 inh | HSP90 refold inh
CN=c1sc2ccccc2n1CC(O)c1ccccc1 (stereo unspecified) | 0 | 0 | 63* | 6 | 4 | 2
CCSc1nnc(NC(=O)C(Cc2ccccc2)n2cccc2)s1 (stereo unspecified) | 1 | -2 | -1 | -79 | -75* | -2
Cc1nnc(SCC(=O)Nc2ccc(F)cc2F)n(N)c1=O | 0 | -2 | 4 | -11 | 2 | 5
COc1ccc(-c2cc(-c3cc(F)ccc3O)[nH]n2)cc1OC | 2 | 6 | 50* | / | / | -1
S=C(c1ccc(-c2ccc(Cl)c(Cl)c2)o1)N1CCOCC1 | 3 | 5 | 6 | 59* | 37 | 1
CCN(CC(=O)NCc1ccc(F)cc1)C(=O)C1CC1C (stereo unspecified) | 1 | 1 | -1 | -22 | -4 | 3
Cn1c(=O)c2c(nc(Oc3cccc(O)c3)n2C)n(C)c1=O | 3 | 1 | 5 | -80 | -77* | -1
COc1ccccc1NC(=O)c1ccc(COc2ccc3c(c2)CCC3)cc1 | 0 | 1 | 3 | 25 | 11 | 2
O=C(Nc1ccc2c(c1)OCO2)C1CCCN(c2nc3ccccc3s2)C1 (stereo unspecified) | -1 | 0 | 12 | 77* | 32 | 0
COc1ccc(NC(=O)c2nc[nH]c2C(=O)N[C@@H](C)c2ccccc2)cc1 | -1 | 1 | 48* | 4 | 4 | /
CC(C)(C)NC(=O)COC(=O)c1ccccc1OCC(=O)Nc1ccc(Br)cc1 | 1 | 4 | -6 | 69* | 40 | 2
CC12CCC(=O)N1C(C(=O)NNC(=O)c1ccc(Br)cc1)CS2 (stereo unspecified) | 2 | 1 | 2 | / | / | /
NS(=O)(=O)c1cccc(NC(=O)CNC(=O)CC23CC4CC(CC(C4)C2)C3)c1 | -1 | 3 | -2 | -82 | -77* | -1
O=C(O)c1ccc([N+](=O)[O-])c(CS(=O)(=O)c2ccc(Cl)cc2)c1 | -2 | 1 | -3 | -14 | 2 | 2
Cn1c(O)c(N=Nc2ccccc2)c2ccccc21 | 0 | 2 | 55* | 5 | 2 | 1
O=c1c(Cl)c(O)c2cccc3c4ccccc4n1c23 | 2 | 4 | 14 | 79* | 84 | -2
CCOC(=O)c1cccc(NC(=O)Nc2ccc(OCC)cc2)c1 | -3 | -1 | -8 | 16 | -3 | 3
Cc1ccc2nc(NC(=O)c3ccc(-c4nc5ccccc5s4)s3)sc2c1 | 0 | -8 | 3 | / | / | -3
CN(CC(=O)Oc1ccc(-c2nnco2)cc1)S(=O)(=O)c1ccc(F)cc1 | 2 | 1 | 5 | -8 | -2 | /
Cc1ccc(-c2nn(-c3ccccc3)cc2CN(C)C(=O)CCC(=O)O)cc1C | -1 | 2 | 4 | -60 | -55* | -2
Cc1ccc(/C=C2/NC(=O)N(Cc3ccc(Br)cc3)C2=O)o1 | -1 | 6 | 4 | 59* | 33 | -1

Bioassay records from PubChem.
